Source: PubChem BioAssay (Tox21)
Results filed as inconclusive are left out. Active and inactive are the calls of the source. Unless noted, calls follow the shape of the dose curve; as a rule, active = well fitted curve in the direction sought with a large enough effect in the repeat runs; inconclusive = weak or mixed curves; inactive = no such curve, though single readings can be large; an effect the other way counts as inactive or inconclusive.

Legend:
[1] = qHTS assay for small molecules that induce genotoxicity in human embryonic kidney cells expressing luciferase-tagged ATAD5 - cell viability (AID 651634; calls by dose curve; also: nearly all actives have a fitted effect of over 25% in size; also: potency is read from the fitted curve at half-maximal effect); details: HEK293T ATAD5-luc cells viability, CellTiter-Fluor, 15.5 h; series mostly up to 83.3 µM
Method in brief: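 HEK293T cells carrying luciferase-tagged ATAD5, 2,000 cells/well, exposed to compound for 15.5 hr at 37C. Viability read as live-cell protease activity by CellTiter-Fluor fluorescence after 30 min at 37C.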

[2] = qHTS assay to test for compound auto fluorescence at 590 nm (red) in HepG2 cells (AID 720674); details: HepG2 autofluorescence, red 540/590 nm, 1 h; series mostly up to 91.3 µM
Method in brief: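 Fluorescence at 590 nm emission following 540 nm excitation was recorded from HepG2 wells one hour after compound transfer, with DMSO-only wells as vehicle and Rose Bengal sodium equivalency as the scale.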

[3] = qHTS assay to test for compound auto fluorescence at 535 nm (green) in HepG2 cells (AID 720675); details: green autofluorescence 485/535 nm, 1 h; series mostly up to 91.3 µM
[4] = qHTS assay to test for compound auto fluorescence at 460 nm (blue) in HEK293 cells (AID 720678); details: blue autofluorescence 405/460 nm; series mostly up to 91.3 µM
Method in brief: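 Auto fluorescence in the blue band was quantified as triamterene equivalency. HEK293 cells were seeded at 2,000/well, dosed after a 4-5 hr attachment, and kept overnight at 37C before the 405/460 nm reading.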

[5] = qHTS assay to test for compound auto fluorescence at 590 nm (red) in HEK293 cells (AID 720679); details: red autofluorescence 540/590 nm; series mostly up to 91.3 µM
Method in brief: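 Autofluorescence equivalency to Rose Bengal sodium, 540/590nm, in HEK293 cells exposed overnight to 23 nL compound per well.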

[6] = qHTS assay to test for compound auto fluorescence at 535 nm (green) in HEK293 cells (AID 720680); details: green autofluorescence 485/535 nm; series mostly up to 91.3 µM
[7] = qHTS assay to test for compound auto fluorescence at 460 nm (blue) in HEK293 cell free culture (AID 720681); details: cell-free medium, autofluorescence 405/460 nm (blue); series mostly up to 91.3 µM
Method in brief: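 Compounds were added to cell-free DMEM with 10% FBS and fluorescence read directly. The blue channel used 405 nm excitation and 460 nm emission, with triamterene as the reference fluorophore.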

[8] = qHTS assay to test for compound auto fluorescence at 535 nm (green) in HEK293 cell free culture (AID 720682); details: cell-free medium, green autofluorescence 485/535 nm, stronger effect = higher value; series mostly up to 91.3 µM
Method in brief: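 Green-label autofluorescence (485 nm excitation, 535 nm emission) measured on compound added to cell-free culture medium (DMEM, 10% FBS). Output is expressed relative to fluorescein.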

[9] = qHTS assay to test for compound auto fluorescence at 590 nm (red) in HEK293 cell free culture (AID 720683); details: cell-free medium autofluorescence, Ex540/Em590 red; series mostly up to 91.3 µM
Method in brief: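 Cell-free wells of DMEM with 10% FBS received compound, and intrinsic fluorescence was read at excitation/emission 540/590 nm. Values expressed as equivalence to Rose Bengal sodium.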

[10] = qHTS assay to test for compound auto fluorescence at 590 nm (red) in HepG2 cell free culture (AID 720684); details: cell-free medium autofluorescence, red 540/590 nm; series mostly up to 91.3 µM
Method in brief: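 Compounds are added to culture medium (MEM, 10% FBS) lacking cells, then fluorescence is read at excitation 540 nm, emission 590 nm, with Rose Bengal sodium as the equivalency standard.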

[11] = qHTS assay to test for compound auto fluorescence at 460 nm (blue) in HepG2 cell free culture (AID 720685); details: Cell-free culture medium, blue autofluorescence 405/460 nm; series mostly up to 91.3 µM
Method in brief: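 Compound (23 nL) or DMSO pinned into cell-free MEM with 10% FBS; blue fluorescence read at 405/460 nm excitation/emission, expressed as auto-fluorescence equivalency to triamterene.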

[12] = qHTS assay to test for compound auto fluorescence at 460 nm (blue) in HepG2 cells (AID 720687); details: autofluorescence 405/460 nm, 1 h; series mostly up to 91.3 µM
Method in brief: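 HepG2 cells in MEM with 10% FBS, attached overnight at 37 C, were exposed to compound or DMSO for 1 hr at 37 C, 5% CO2. Blue fluorescence was read at 405/460 nm, with triamterene as reference fluorophore.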

[13] = qHTS assay for small molecules that induce genotoxicity in human embryonic kidney cells expressing luciferase-tagged ATAD5 (AID 651632); details: HEK293T ATAD5-luciferase induction, 16 h; series mostly up to 83.3 µM; also: nearly all actives have a fitted effect of over 15% in size
Method in brief: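 HEK293T cells carrying luciferase-tagged ATAD5 were given compound or DMSO vehicle and incubated 16 hr at 37C, 5% CO2. Luciferase activity was read after 30 min at room temperature with Amplite; a rise signals genotoxic stress.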

[14] = qHTS assay for small molecule disruptors of the mitochondrial membrane potential - cell viability (AID 720634; calls by dose curve; also: nearly all actives have a fitted effect of over 20% in size; also: potency is read from the fitted curve at half-maximal effect); details: HepG2 viability, ATP luminescence (CellTiter-Glo), 1 h; series mostly up to 83.2 µM
Method in brief: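 HepG2 cells, 2,000 per well, attached overnight, then treated 1 hr at 37 C, 5% CO2. Viability read as ATP by CellTiter-Glo luminescence after 30 min at room temperature. Read in the same wells as the m-MPI membrane-potential dye assay.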

[15] = qHTS assay for small molecule disruptors of the mitochondrial membrane potential (AID 720635); details: HepG2 mitochondrial membrane potential, Mito-MPS dye ratio; series mostly up to 83.2 µM; also: potency is read from the fitted curve at half-maximal effect
Method in brief: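 HepG2 cells exposed to compound 1 hr at 37C, then Mito-MPS dye 30 min. Ratio read of aggregate (540/590 nm) versus monomer (490/535 nm) fluorescence.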

[16] = qHTS assay to test for compound auto fluorescence at 535 nm (green) in HepG2 cell free culture (AID 720686); details: Cell-free medium, green autofluorescence 485/535 nm; series mostly up to 91.3 µM
[17] = target: Glucocorticoid receptor (Homo sapiens) (UniProt P04150); test: qHTS assay to identify small molecule antagonists of the glucocorticoid receptor (GR) signaling pathway (AID 720692; active = well fitted inhibition curve with a large enough effect in the signal ratio in the repeat runs, not every such curve was filed as active; the % refers to the signal ratio; also: potency is read from the fitted curve at half-maximal effect); details: GR-bla HeLa, beta-lactamase FRET ratio, dexamethasone-stimulated, 18 h; series mostly up to 58.5 µM
Method in brief: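 GR-bla HeLa cells carrying a GRE-driven beta-lactamase reporter received compound after 4 h plating, then dexamethasone (5 nM final). After 18 h at 37C, the FRET substrate was loaded for 2 h at room temperature and fluorescence read.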

[18] = target: Glucocorticoid receptor (Homo sapiens) (UniProt P04150); test: qHTS assay to identify small molecule agonists of the glucocorticoid receptor (GR) signaling pathway (AID 720691; active = well fitted activation curve with a large enough effect in the signal ratio in the repeat runs, not every such curve was filed as active; the % refers to the signal ratio); details: GR-bla HeLa, beta-lactamase reporter ratio, 18 h; series mostly up to 62.4 µM
Method in brief: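 GR-bla HeLa cells carrying a GRE-driven beta-lactamase reporter, exposed to compounds for 18 h at 37 C. Reporter activation read as fluorescence after 2 h with LiveBLAzer B/G FRET substrate at room temperature.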

[19] = qHTS assay for small molecule agonists of the p53 signaling pathway - cell viability (AID 651633; calls by dose curve;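 also: p53RE-bla HCT reporter cells with a stable beta-lactamase p53 reporter; nearly all actives have a fitted effect of over 30% in size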); details: p53RE-bla HCT-116 viability, ATP luminescence, 16 h; series mostly up to 83.3 µM
Method in brief: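 p53RE-bla cells were treated with compound for 16 hours at 37 C. Cytotoxicity was then measured as CellTiter-Glo luminescence after 30 min at room temperature.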

Measured: Potency

Sequence of Glucocorticoid receptor (Homo sapiens) (P04150 whole entry, looked up): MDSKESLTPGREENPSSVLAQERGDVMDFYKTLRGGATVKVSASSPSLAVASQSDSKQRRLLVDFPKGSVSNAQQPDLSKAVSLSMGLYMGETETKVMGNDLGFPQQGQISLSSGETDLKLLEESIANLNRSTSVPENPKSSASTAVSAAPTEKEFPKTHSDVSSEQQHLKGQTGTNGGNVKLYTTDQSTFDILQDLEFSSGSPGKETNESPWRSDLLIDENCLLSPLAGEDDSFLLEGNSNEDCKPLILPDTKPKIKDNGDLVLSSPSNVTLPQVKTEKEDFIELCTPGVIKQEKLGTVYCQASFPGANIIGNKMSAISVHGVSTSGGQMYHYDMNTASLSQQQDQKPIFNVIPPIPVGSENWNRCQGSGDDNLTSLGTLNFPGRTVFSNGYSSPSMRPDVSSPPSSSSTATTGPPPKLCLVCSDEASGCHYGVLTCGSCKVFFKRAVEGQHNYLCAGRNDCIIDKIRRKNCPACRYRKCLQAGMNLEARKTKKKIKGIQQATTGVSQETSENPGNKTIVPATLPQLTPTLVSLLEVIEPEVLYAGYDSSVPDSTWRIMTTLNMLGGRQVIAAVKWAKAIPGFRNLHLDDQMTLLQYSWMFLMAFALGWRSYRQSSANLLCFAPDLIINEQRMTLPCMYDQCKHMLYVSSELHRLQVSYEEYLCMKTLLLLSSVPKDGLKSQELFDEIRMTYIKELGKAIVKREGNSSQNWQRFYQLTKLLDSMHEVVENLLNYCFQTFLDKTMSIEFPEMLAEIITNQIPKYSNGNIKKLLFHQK

CC(C)O.CC(C)O.OCCN(CCO)CCO.OCCN(CCO)CCO.[Ti]
inactive: [1] | [2] | [3] | [4] | [5] | [6] | [7] | [8] | [9] | [10] | [11] | [12]

OC(c1ccc(Cl)cc1)(c1ccc(Cl)cc1)c1cccnc1
inactive: [13] | [14] | [2] | [3] | [4] | [5] | [6] | [7] | [8] | [9] | [10] | [11] | [16] | [12]
active: [15] 54.5 µM | [17] 49 µM

N#CCC#N
inactive: [13] | [14] | [2] | [3] | [4] | [5] | [6] | [7] | [8] | [10] | [11] | [12] | [17]

C=COC(C)=O
inactive: [13] | [14] | [2] | [3] | [4] | [5] | [6] | [7] | [8] | [9] | [10] | [11] | [16] | [12]

COP(=S)(OC)Oc1cc(Cl)c(I)cc1Cl
active: [17] 24.5 µM
inactive: [13] | [1] | [2] | [3] | [4] | [6] | [7] | [8] | [9] | [10] | [11] | [16] | [12] | [18]

CC1(C)CCC(Cc2ccc(Cl)cc2)C1(O)Cn1cncn1 (stereo unspecified)
inactive: [13] | [2] | [3] | [4] | [5] | [6] | [7] | [8] | [10] | [11] | [16] | [12]
active: [14] 54.5 µM

NS(=O)(=O)C(F)(F)C(F)(F)C(F)(F)C(F)(F)C(F)(F)C(F)(F)C(F)(F)C(F)(F)F
inactive: [13] | [1] | [2] | [3] | [4] | [6] | [7] | [8] | [9] | [10] | [11] | [12]
active: [15] 1.93 µM

O=C1C(=O)c2cccc3cccc1c23
active: [1] 54.4 µM | [15] 54.4 µM
inactive: [2] | [3] | [4] | [6] | [7] | [8] | [9] | [10] | [11] | [16] | [12]

COC(=O)C(Br)CBr (stereo unspecified)
inactive: [19] | [1] | [14] | [2] | [3] | [4] | [5] | [6] | [7] | [8] | [9] | [10] | [11] | [16] | [12] | [18] | [17]

BrCC(Br)C1CCC(Br)C(Br)C1 (stereo unspecified)
inactive: [1] | [14] | [2] | [3] | [4] | [5] | [6] | [8] | [9] | [10] | [11] | [16] | [12] | [18]
active: [15] 27.2 µM

C=CC(=O)OCC(C)O (stereo unspecified)
inactive: [13] | [14] | [15] | [2] | [3] | [4] | [5] | [6] | [7] | [8] | [9] | [10] | [11] | [16] | [12]

Clc1cc(C(Cl)(Cl)Cl)cnc1Cl
inactive: [19] | [1] | [14] | [2] | [3] | [4] | [5] | [6] | [7] | [8] | [10] | [11] | [16] | [12]

C=C(C#N)CCC#N
inactive: [13] | [1] | [14] | [2] | [3] | [5] | [6] | [7] | [8] | [9] | [10] | [11] | [16] | [12] | [18] | [17]

O=C(NC(=O)c1c(F)cccc1F)Nc1ccc(OC(F)(F)C(F)OC(F)(F)F)c(Cl)c1 (stereo unspecified)
inactive: [13] | [1] | [14] | [2] | [3] | [4] | [5] | [6] | [7] | [8] | [9] | [10] | [11] | [16] | [12] | [17]

CO/N=C(/C(=O)OC)c1ccccc1COc1ccccc1C
inactive: [13] | [1] | [2] | [3] | [4] | [5] | [6] | [7] | [8] | [9] | [10] | [11] | [16] | [12] | [18]

CCOP(=S)(Oc1ccc([N+](=O)[O-])cc1)c1ccccc1 (stereo unspecified)
active: [15] 21.7 µM
inactive: [13] | [1] | [2] | [3] | [4] | [5] | [6] | [7] | [8] | [9] | [10] | [11] | [12]

O=C(Nc1ccccc1)Nc1ccnc(Cl)c1
active: [17] 54.9 µM
inactive: [13] | [14] | [2] | [3] | [4] | [5] | [6] | [7] | [8] | [9] | [10] | [11] | [16] | [12]
